Measurements from PubChem BioAssay (Tox21).
Records with an inconclusive call do not appear. Where a call stands in place of a potency, no number is given. Where a structure was tested more than once in an assay, its records may differ in their call. The source made the active and inactive calls. Unless noted, the call rests on the fitted dose curve.

How the values were obtained:
[1] = Nuclear factor erythroid 2-related factor 2/antioxidant responsive element (Nrf2/ARE) small molecule agonists: qHTS cell viability counter screen in human keratinocytes (AID 1919968; active means well fitted curve in the direction sought with a large enough effect in the repeat runs; an effect the other way counts as inactive or inconclusive; further: nearly all actives have a fitted effect of over 55% in size)
Summary of the method: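 Cells of the KeratinoSens line were plated at 1,500 per well and left for 5 h before compound transfer from DMSO stocks. After a 23 h incubation (37 C, 5% CO2), CellTiter-Fluor was added. Signal was taken as fluorescence intensity 1 h later.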

[2] = molecular target: Gonadotropin-releasing hormone receptor (Homo sapiens) (UniProt P30968); test: Human gonadotropin-releasing hormone receptor (GnRHR) small molecule agonists, calcium flux assay in GnRHR-HEK293 cells (AID 1920063); further: nearly all actives have a fitted effect of over 35% in size
Chain of Gonadotropin-releasing hormone receptor (Homo sapiens) (P30968 whole entry, looked up): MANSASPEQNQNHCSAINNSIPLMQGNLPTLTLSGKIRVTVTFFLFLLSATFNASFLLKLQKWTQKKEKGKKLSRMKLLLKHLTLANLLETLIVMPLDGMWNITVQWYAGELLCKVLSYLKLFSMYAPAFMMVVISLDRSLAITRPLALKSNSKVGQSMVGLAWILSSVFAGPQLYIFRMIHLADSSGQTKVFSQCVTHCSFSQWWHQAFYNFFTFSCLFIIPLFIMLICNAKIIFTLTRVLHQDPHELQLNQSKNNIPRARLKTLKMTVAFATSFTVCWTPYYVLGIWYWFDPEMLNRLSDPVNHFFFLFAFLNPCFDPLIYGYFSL
Summary of the method: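 Compounds dissolved in DMSO are pin-transferred onto dye-loaded GnRHR-HEK293 cells, which were seeded 18 h before at 37 C/5% CO2. Calcium signal is read as fluorescence intensity at 1 s intervals for 3 min.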

[3] = molecular target: KiSS-1 receptor (Homo sapiens) (UniProt Q969F8); test: Human kisspeptin (KISS1R) small molecule agonists, calcium flux assay in KISS1R-HEK293 cells (AID 1920064; active means well fitted curve in the direction sought with a large enough effect in the repeat runs; an effect the other way counts as inactive or inconclusive)
Chain of KiSS-1 receptor (Homo sapiens) (Q969F8 whole entry, looked up): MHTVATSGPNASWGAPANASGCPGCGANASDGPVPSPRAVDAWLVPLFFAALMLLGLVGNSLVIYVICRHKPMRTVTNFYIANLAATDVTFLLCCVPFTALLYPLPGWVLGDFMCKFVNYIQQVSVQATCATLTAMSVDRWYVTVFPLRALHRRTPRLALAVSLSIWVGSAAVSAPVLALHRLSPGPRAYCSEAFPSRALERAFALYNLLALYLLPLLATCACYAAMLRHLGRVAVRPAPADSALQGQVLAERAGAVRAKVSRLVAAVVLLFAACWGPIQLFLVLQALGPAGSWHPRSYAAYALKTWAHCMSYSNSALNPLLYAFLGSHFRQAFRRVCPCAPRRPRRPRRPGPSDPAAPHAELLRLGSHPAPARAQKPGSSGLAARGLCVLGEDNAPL
Summary of the method: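 Cell line: HEK293, stable human KISS1R. Dye loading 1 h at 37 C after 18 h culture. Read: kinetic fluorescence, 480/540 nm, 3 min at 1 s intervals.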

[4] = G protein-coupled receptor (GPCR) small molecule agonists, calcium flux assay: HEK293 wild type cell line counter screen (AID 1920065)
Summary of the method: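 Tox21 10K compounds, 15 concentrations each in triplicate, pin-transferred in DMSO onto dye-loaded cells; kinetic read at 480/540 nm for 3 min, 1 s intervals.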

[5] = cAMP Responsive Elements (CRE) small molecule agonists, cell-based qHTS assay (AID 1963590)
Summary of the method: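 HEK 293T cells stably bearing CRE-bla were plated at 2,000 cells per well and rested 18 h. Compounds, positive controls or DMSO were added for 3 h at 37 C. LiveBLAzer B/G substrate was then loaded for 2 h at room temperature.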

[6] = cAMP Responsive Elements (CRE) small molecule antagonists, cell-based qHTS assay (AID 1963591; active means well fitted inhibition curve with a large enough effect in the signal ratio in the repeat runs, not every such curve was filed as active; the % refers to the signal ratio)
Summary of the method: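 First, CRE-bla HEK293T cells settled 18 h at 37 C. Next, compound and 0.25 uM final NKH477 were applied for 3 h. Last, LiveBLAzer B/G substrate was loaded for 2 h at room temperature.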

[7] = molecular target: Beta-2 adrenergic receptor (Homo sapiens) (UniProt P07550); test: Adrenergic beta2 receptor (ADRB2) small molecule antagonists, cell-based qHTS assay (AID 1963592); further: series mostly up to about 92 µM; nearly all actives have a fitted effect of over 50% in size
Chain of Beta-2 adrenergic receptor (Homo sapiens) (P07550 whole entry, looked up): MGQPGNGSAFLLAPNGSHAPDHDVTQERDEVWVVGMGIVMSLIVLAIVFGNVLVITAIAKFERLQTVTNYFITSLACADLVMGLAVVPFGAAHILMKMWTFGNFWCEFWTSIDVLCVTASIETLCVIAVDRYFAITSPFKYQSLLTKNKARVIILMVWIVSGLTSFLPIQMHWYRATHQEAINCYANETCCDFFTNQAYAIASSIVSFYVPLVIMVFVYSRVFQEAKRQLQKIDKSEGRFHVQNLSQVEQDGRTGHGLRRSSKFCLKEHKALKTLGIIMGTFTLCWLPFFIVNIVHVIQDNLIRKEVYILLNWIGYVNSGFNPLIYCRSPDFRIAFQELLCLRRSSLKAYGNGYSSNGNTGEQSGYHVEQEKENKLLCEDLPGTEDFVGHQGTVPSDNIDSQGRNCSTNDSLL
Summary of the method: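 Assay format: CHO-ADRB2 cells, 18-20hr seeding at 37C/5% CO2, then compound plus 1nM isoproterenol agonist mix for 0.5hr RT. Homogeneous time-resolved fluorescence cAMP detection after 1hr, expressed as 665/615 nm ratio.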

[8] = molecular target: Beta-2 adrenergic receptor (Homo sapiens) (UniProt P07550); test: Adrenergic beta2 receptor (ADRB2) small molecule agonists, cell-based qHTS assay (AID 1963593);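 further: CHO cells stably overexpressing human ADRB2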
Summary of the method: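 CHO cells stably over-expressing ADRB2 were plated overnight at 37C, then dosed with compounds plus a stimulation mix containing 100uM IBMX and 25uM Ro-20-1724 for 0.5hr at room temperature. cAMP was measured by HTRF competition, 1hr.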

[9] = molecular target: D(2) dopamine receptor (Homo sapiens) (UniProt P14416); test: Dopamine D2 receptor (DRD2) small molecule agonists, cell-based qHTS assay (AID 1963594); further: nearly all actives have a fitted effect of over 35% in size
Chain of D(2) dopamine receptor (Homo sapiens) (P14416 whole entry, looked up): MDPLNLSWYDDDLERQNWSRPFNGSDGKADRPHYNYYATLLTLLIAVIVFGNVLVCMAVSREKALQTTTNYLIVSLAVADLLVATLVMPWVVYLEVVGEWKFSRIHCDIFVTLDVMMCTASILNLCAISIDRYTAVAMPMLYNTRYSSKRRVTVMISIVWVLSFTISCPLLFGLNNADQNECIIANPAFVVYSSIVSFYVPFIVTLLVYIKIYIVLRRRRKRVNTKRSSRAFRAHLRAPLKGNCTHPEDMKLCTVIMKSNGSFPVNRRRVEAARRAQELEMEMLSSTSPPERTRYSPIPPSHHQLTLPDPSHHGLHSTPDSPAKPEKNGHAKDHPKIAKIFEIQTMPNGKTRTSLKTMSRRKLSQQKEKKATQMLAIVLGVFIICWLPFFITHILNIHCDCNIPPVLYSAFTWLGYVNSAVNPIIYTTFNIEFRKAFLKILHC
Summary of the method: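 HEK293 cells stably expressing DRD2 were cultured 24 h at 37 C, then given Ro20-1724 (0.1 mM final) and compounds for 10 min at room temperature. NKH477 (200nM) was then added for 30 min. cAMP was read by HTRF.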

[10] = molecular target: D(2) dopamine receptor (Homo sapiens) (UniProt P14416); test: Dopamine D2 receptor (DRD2) small molecule antagonists, cell-based qHTS assay (AID 1963595; active means well fitted inhibition curve with a large enough effect in the signal ratio in the repeat runs, with a control signal flat; the % refers to the signal ratio)
Summary of the method: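 Human DRD2 antagonist qHTS measuring cAMP by HTRF. The cells are exposed to compound for 10 min, then to NKH477 (200 nM) and quinpirole (12 nM) for 30 min at RT, with Ro20-1724 (0.1 mM) present throughout.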

[11] = p53 small molecule agonists, cell-based qHTS assay with rat liver microsomes (AID 1963578)
Summary of the method: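 Metabolic activation is supplied by rat liver microsomes with NADPH (each 0.5 mg/mL final). p53RE-bla cells incubate with compound 16 h at 37 C; reporter activity is measured by LiveBLAzer fluorescence.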

[12] = p53 small molecule agonists, cell-based qHTS assay with human liver microsomes: qHTS cell viability counter screen (AID 1963579); further: nearly all actives have a fitted effect of over 45% in size; further: potency means the concentration at half of the fitted maximal effect
Summary of the method: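 After the 460/530 nm beta-lactamase read, CellTiter-Glo was added to the same wells and luminescence measured after 30 min at room temperature, giving viability of p53RE-bla cells treated 16 h with compounds plus microsomes and NADPH.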

[13] = p53 small molecule agonists, cell-based qHTS assay with rat liver microsomes: qHTS cell viability counter screen (AID 1963580); further: nearly all actives have a fitted effect of over 45% in size
Summary of the method: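 Luminescent ATP readout (CellTiter-Glo, 30 min at room temperature) reports viability of p53RE-bla HCT-116 cells after 16 h at 37 C with test compounds under metabolic activation by rat liver microsomes and NADPH at 0.5 mg/mL final each.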

[14] = p53 small molecule agonists, cell-based qHTS assay: qHTS cell viability counter screen (AID 1963581); further: nearly all actives have a fitted effect of over 45% in size
Summary of the method: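 ATP content measured by luminescence in HCT-116 p53RE-bla cells treated 16 h at 37 C, same wells as the reporter screen.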

[15] = molecular target: 5-hydroxytryptamine receptor 2A (Homo sapiens) (UniProt P28223); test: 5-hydroxytryptamine receptor 2A (HTR2A) small molecule agonists, cell-based qHTS assay (AID 1963587); further: nearly all actives have a fitted effect of over 30% in size
Chain of 5-hydroxytryptamine receptor 2A (Homo sapiens) (P28223 whole entry, looked up): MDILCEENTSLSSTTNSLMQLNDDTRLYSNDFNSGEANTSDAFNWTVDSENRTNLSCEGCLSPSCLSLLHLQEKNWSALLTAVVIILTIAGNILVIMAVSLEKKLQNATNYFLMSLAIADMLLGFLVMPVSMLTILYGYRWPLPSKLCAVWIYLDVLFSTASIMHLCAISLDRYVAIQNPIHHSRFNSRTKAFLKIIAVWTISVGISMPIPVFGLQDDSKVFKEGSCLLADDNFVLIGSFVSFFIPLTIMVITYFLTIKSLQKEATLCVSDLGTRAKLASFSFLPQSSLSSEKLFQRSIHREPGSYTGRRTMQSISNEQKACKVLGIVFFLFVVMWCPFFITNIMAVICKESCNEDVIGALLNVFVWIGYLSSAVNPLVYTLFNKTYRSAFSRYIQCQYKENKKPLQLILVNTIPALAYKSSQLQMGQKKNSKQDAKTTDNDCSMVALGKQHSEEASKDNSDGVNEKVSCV
Summary of the method: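 HTR2A-CHO cells, plated 18 h at 37 C/5% CO2, dye-loaded 1 h at 37 C; compounds in DMSO added by pin tool (agonist mode). Intracellular calcium flux read as kinetic fluorescence on FDSS over 2 min at 1 s intervals.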

[16] = molecular target: Muscarinic acetylcholine receptor M1 (Homo sapiens) (UniProt P11229); test: Cholinergic receptor muscarinic 1 (CHRM1) small molecule antagonists, cell-based qHTS assay (AID 1963588); further: nearly all actives have a fitted effect of over 40% in size
Chain of Muscarinic acetylcholine receptor M1 (Homo sapiens) (P11229 whole entry, looked up): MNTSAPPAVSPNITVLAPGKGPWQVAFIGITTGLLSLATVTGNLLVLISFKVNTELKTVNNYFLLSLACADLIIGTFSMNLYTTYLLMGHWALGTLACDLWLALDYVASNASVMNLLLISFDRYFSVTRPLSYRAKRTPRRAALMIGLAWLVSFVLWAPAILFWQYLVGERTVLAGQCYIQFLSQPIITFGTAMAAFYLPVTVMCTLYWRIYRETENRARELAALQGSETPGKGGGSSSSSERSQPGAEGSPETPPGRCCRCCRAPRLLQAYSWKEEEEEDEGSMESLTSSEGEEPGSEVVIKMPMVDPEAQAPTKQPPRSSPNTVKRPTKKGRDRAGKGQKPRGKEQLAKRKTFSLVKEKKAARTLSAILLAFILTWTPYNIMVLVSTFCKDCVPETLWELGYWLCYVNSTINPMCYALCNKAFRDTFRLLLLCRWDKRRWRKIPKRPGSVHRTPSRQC
Summary of the method: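 Compounds were tested at 15 concentrations in three independent runs. Dye-loaded CHRM1-CHO cells were exposed 5 min at room temperature before stimulation by acetylcholine added at 50nM. Intracellular calcium was read kinetically on FDSS for 3 min.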

[17] = molecular target: Muscarinic acetylcholine receptor M1 (Homo sapiens) (UniProt P11229); test: Cholinergic receptor muscarinic 1 (CHRM1) small molecule agonists, cell-based qHTS assay (AID 1963589); further: nearly all actives have a fitted effect of over 35% in size
Summary of the method: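 Homogeneous fluorescence calcium flux, agonist mode. Human M1-expressing CHO cells; compound dosed at 15 concentrations, three independent runs; signal sampled every 1 sec.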

[18] = p53 small molecule agonists, cell-based qHTS assay (AID 1963582; active means well fitted activation curve with a large enough effect in the signal ratio in the repeat runs, not every such curve was filed as active; the % refers to the signal ratio)
Summary of the method: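 16 h compound exposure (37 C) of p53 response element–bla cells, preceded by 5 h recovery at 37 C/5% CO2; read-out via LiveBLAzer B/G FRET substrate, 2 h RT, fluorescence intensity.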

[19] = molecular target: 5-hydroxytryptamine receptor 2A (Homo sapiens) (UniProt P28223); test: 5-hydroxytryptamine receptor 2A (HTR2A) small molecule antagonists, cell-based qHTS assay (AID 1963586); further: nearly all actives have a fitted effect of over 45% in size
Summary of the method: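 CHO cells stably expressing human HTR2A were plated for 18 h at 37 C, then loaded with calcium dye for 1 h. Compounds were preincubated 5 min at room temperature before DOI (4 nM solution) was added. Kinetic fluorescence was read for 3 min.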

SMILES	Potency [1]	Potency [2]	Potency [3]	Potency [4]	Potency [5]	Potency [6]	Potency [7]	Potency [8]	Potency [9]	Potency [10]	Potency [11]	Potency [12]	Potency [13]	Potency [14]	Potency [15]	Potency [16]	Potency [17]	Potency [18]	Potency [19]
O=C(O)c1cccnc1	inactive	inactive	inactive	inactive	inactive	inactive	inactive	inactive	inactive	inactive									
N#Cc1ccccc1	inactive	inactive	inactive	inactive		inactive	inactive		inactive	inactive	inactive	inactive	inactive	inactive	inactive	inactive	inactive		
Brc1cc(Oc2cc(Br)c(Br)c(Br)c2Br)c(Br)c(Br)c1Br	inactive	inactive	inactive		inactive	inactive	inactive	inactive	inactive		inactive	20.5 µM (active) and inactive		inactive		inactive	inactive	inactive	inactive
Nc1ccc(S(N)(=O)=O)cc1	inactive	inactive	inactive	inactive	inactive	inactive	inactive	inactive	inactive	inactive				inactive					
